PfHsp90 yeast 2 = inhibits growth of yeast expressing Plasmodium falciparum Hsp90 | inhibition, % at 9.4 µM | S. cerevisiae expressing PfHsp90, BacTiter-Glo ATP, 48 h; yeast lacking PDR1 and PDR3 efflux regulators | hit rate 0.32% among 310,000;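 active = every replicate shows inhibition above about 80%, whatever the replicate mean, limit read from the data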
NLRP3 yeast inh = NALP3 inhibition in yeast. Yeast reconstituted NLRP3/ASC/caspase-1, beta-gal luminescence, 24 h. inhibition, % at 10 µM. hit rate 0.39% among 330,000;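 active = inhibition of 50% or more; inactive = inhibition below 50%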
TIM10 inh = TIM10 yeast growth inhibition; S. cerevisiae TIM10 strain growth, BacTiter-Glo luminescence, 24 h; inhibition, % at 10 µM; hit rate 1.4% among 330,000; AID 463195;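 active = inhibition of 40% or more at the single tested concentration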;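 note: wild-type TIM10 isogenic control strain grown at permissive 25 °C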
tim23-1 inh = inhibits growth of tim23-1 mutant yeast; S. cerevisiae tim23-1 growth, BacTiter-Glo luminescence, 24 h; inhibition, % at 20 µM; hit rate 1.3% among 330,000; AID 463212;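 active = growth inhibition of the mutant yeast at or above 50%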;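 note: temperature-sensitive mutant grown at 25 °C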
tim10-1 inh = tim10-1 yeast growth inhibition; S. cerevisiae tim10-1 ts strain growth, BacTiter-Glo, 24 h; inhibition, % at 20 µM; hit rate 2.2% among 330,000; AID 463190;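 active = inhibition of at least 40%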;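 note: mutant grown at 25 °C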
SKKanGAS inh = blocks kanamycin growth of S. pyogenes SKKanGAS strain; BacTiter-Glo, 6 h; inhibition, % at 7.5 µM; hit rate 1.3% among 300,000; AID 1662;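 active = mean replicate score, as percent of positive control median, at least 50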;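 note: strain carries kanamycin resistance gene driven by streptokinase promoter and grows in 40 µg/ml kanamycin; loss of luminescence reflects streptokinase promoter inhibition or plain growth inhibition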
tim23-1 confirm = confirmation of tim23-1 mutant yeast growth inhibitors; shares compounds with tim23-1 inh; S. cerevisiae tim23-1 growth, BacTiter-Glo luminescence, 24 h; inhibition, % at 20 µM; hit rate 83% among 4,400;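 active = inhibition above about 39% in either of two replicate wells at 20 µM, limit read from the data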;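 note: temperature-sensitive tim23-1 mutant grown at 25 °C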
A number is an active result; – = inactive; · = no result shown. Shown are actives, neighbours in structure and some others; about 4.5% of the full set was active somewhere.

SMILES	PfHsp90 yeast 2	NLRP3 yeast inh	TIM10 inh	tim23-1 inh	tim10-1 inh	SKKanGAS inh	tim23-1 confirm
CCCCn1c(N)c(N(C)C(=O)C2CCCC2)c(=O)[nH]c1=O	–	–	–	–	–	·	·
Cc1ccc(C)c(NC(=S)N2CCN(c3cccc(C(F)(F)F)c3)CC2)c1	–	–	–	–	–	–	·
CCOC(=O)CSc1ccc2ccccc2n1	–	–	–	–	–	–	·
Cc1[nH]n(-c2ccccc2)c(=O)c1C(c1cccc([N+](=O)[O-])c1)c1c(C)[nH]n(-c2ccccc2)c1=O	–	–	–	56	–	–	60
N#C/C(=C/c1ccc(N2CCOCC2)o1)c1nc2ccccc2[nH]1	–	–	–	57	–	·	66
CCOc1ccccc1NC(=S)NCCc1ccc(F)cc1	–	–	–	–	–	–	·
COc1cc2c(cc1OC)C(c1cccc(Br)c1)CC(=O)N2 (configuration not stated)	–	–	–	–	–	–	·
O=C1NC(=S)SC1=C1CCCCCC1	–	–	–	50.3	–	–	69.3
CC(=O)C(C(C)=O)C(c1ccccc1)c1nc2ccccc2[nH]c1=O (configuration not stated)	–	–	–	–	–	–	·
Cc1cc2oc(=O)cc(CN3CCOCC3)c2c(C)c1Cl	–	–	–	–	–	–	·
Cc1cc(C(=O)NCC(=O)Nc2ccc(F)c(F)c2)c(C)o1	·	–	–	–	–	·	·
CN1C(=O)/C(=C2\SC(N3CCCCCC3)=NC2=O)c2ccccc21	–	–	–	55	–	–	44
Nc1ccc2nc(SCc3cccc(F)c3)sc2c1	–	–	–	57	–	–	46
COc1ccc(NC(=O)Nc2ccc3c(c2)C(=O)N([C@@H](C)CO)C[C@@H](C)[C@@H](CN(C)S(=O)(=O)c2cn(C)cn2)O3)cc1	–	–	–	–	–	·	·
COc1ccc(C2CC(c3ccccc3)=NN2C(=S)Nc2ccccc2)cc1 (configuration not stated)	–	–	–	–	–	–	·
CC(=O)Nc1ccc(N=Cc2c(O)ccc3ccccc23)cc1	–	–	–	–	–	–	·
O=C(NC(=S)Nc1ccccn1)c1ccccc1	–	–	–	50	–	–	–
O=S(=O)(Nc1cccc(-c2nc3cccnc3s2)c1)c1ccc2c(c1)OCCO2	–	–	–	58	–	–	52
CC(=O)Nc1nc(NCc2ccccc2Cl)n(-c2ccccc2)n1	–	–	–	–	–	–	·
O=C1OC(c2ccccc2)=NC12CC2c1ccc(Cl)cc1 (configuration not stated)	–	–	–	56	–	–	–
CCC(=O)NC(=S)NNC(=O)c1ccc([N+](=O)[O-])cc1	–	–	–	–	–	–	·
CCOc1ccc(C(C)=O)cc1COC(=O)CNC(=O)C12CC3CC(CC(C3)C1)C2	–	–	–	50.3	–	·	–
Cc1cccc(Oc2nc(-c3ccccn3)nc3ccccc23)c1	–	–	–	51	–	98	46
C=CCOc1ccc(/C=C/C(=O)OCC(=O)N2CCCc3ccccc32)cc1	·	–	–	–	–	–	·
CCC(Sc1nc(C)cc(C)n1)C(=O)NC1=NN=C(c2ccc(C)cc2)CS1 (configuration not stated)	–	–	–	–	–	–	·
SMILES	PfHsp90 yeast 2	NLRP3 yeast inh	TIM10 inh	tim23-1 inh	tim10-1 inh	SKKanGAS inh	tim23-1 confirm
Cc1ccccc1Cc1c(C)nc2c(C(=O)N3CCN(Cc4ccc5c(c4)OCO5)CC3)cnn2c1C	–	–	–	–	–	–	·
C=CCN1C(=O)/C(=C/C(=O)OC)S/C1=N\NC(=O)c1ccccc1	·	–	–	59	–	–	38
COc1cccc(-c2sc3ccccc3c2-c2ccc(OCCN3CCCCC3)cc2)c1	–	–	–	70	–	·	–
CC(C)CN1C(=O)C(=O)N(CC(=O)NC(C)CCc2ccccc2)C1=O (configuration not stated)	–	–	–	–	–	·	·
Cc1cc2cc(CN(CC3CCCO3)C(=S)Nc3ccccc3)c(=O)[nH]c2cc1C (configuration not stated)	–	–	–	55	–	–	50
CCOc1ccc(C(=O)NCC(=O)OCc2cc(C(C)=O)ccc2OC)cc1	–	–	–	–	–	–	·
Cc1cc(-c2nc3ncccc3o2)ccc1NC(=O)c1ccc([N+](=O)[O-])o1	–	·	·	·	·	·	·
CCc1ccc(NC(=O)/C(C#N)=C/c2ccncc2)cc1	–	–	–	74	–	–	66
Cc1ccc(C(C)C)c(OCC(O)CNC2CCCC2)c1 (configuration not stated)	–	–	–	–	–	–	·
CC(NC(=S)NC(=O)c1ccccc1)c1ccccc1 (configuration not stated)	–	–	–	50	–	–	42
O=[N+]([O-])c1ccc2c(c1N1CCCCC1)=NC1(CCCCC1)[N+]=2[O-]	–	–	–	54	–	–	42
CCOC(=O)c1sc(Nc2cccc(Cl)c2)nc1C	–	–	–	–	–	–	·
O=S1(=O)CCC(N=Cc2cc(Br)ccc2O)C1 (configuration not stated)	–	–	–	55.5	–	–	43.0
CCOc1ccc(/C=C2\CCc3ccccc3C2=O)cc1	–	–	–	–	–	–	·
CCCCC(=O)Nc1ccc(NC(=O)c2cccs2)cn1	–	–	–	51	–	–	43
NS(=O)(=O)c1ccc(NC(=O)Cc2cccs2)cc1	–	–	–	–	–	–	·
S=C(Nc1ccc(Nc2ccccc2)cc1)Nc1ccccn1	–	–	–	52	–	66	–
N/C(=N\OC(=O)c1ccc(Br)cc1)c1cccc([N+](=O)[O-])c1	–	–	–	–	–	–	·
O=C(N/N=C/c1cccs1)c1cc(-c2ccc3ccccc3c2)n[nH]1	–	–	–	–	–	–	·
CC(C)=CCC/C(C)=C/CC/C(C)=C/COc1ccc2ccc(=O)oc2c1	–	–	–	–	–	·	·
Cc1ccc(CCNC(=O)CC(C)CC2=NS(=O)(=O)c3ccccc3N2)cc1 (configuration not stated)	–	–	–	–	–	–	·
O=[N+]([O-])c1cccc(-c2n[nH]c(=S)n2Cc2ccccc2)c1	–	–	–	–	–	–	·
CC1=NN(c2ccc(Cl)cc2)C(=O)C1C(c1ccccc1O)c1c(C)[nH]n(-c2ccc(Cl)cc2)c1=O (configuration not stated)	–	–	–	57	–	–	49
CN=C1S/C(=C\c2cccc(Cl)c2Cl)C(=O)N1C	·	–	–	50	–	–	60
O=C(N/N=C/c1cccs1)c1cc(-c2cccc3ccccc23)n[nH]1	–	–	–	50.6	–	–	48.0
SMILES	PfHsp90 yeast 2	NLRP3 yeast inh	TIM10 inh	tim23-1 inh	tim10-1 inh	SKKanGAS inh	tim23-1 confirm
FC(F)(F)c1cc(CCN2CCNC[C@@H]2CC2CCCCC2)cc(C(F)(F)F)c1	–	–	–	64.8	–	·	48.0
COc1ccc(NCc2ccc([N+](=O)[O-])s2)cc1	–	–	–	58	–	–	69
CC(C)n1cc(NC(=O)c2cc(-c3ccccc3)on2)cn1	–	–	–	55	–	–	54
O=C(C[C@@H]1C/C=C\C[C@H](Cc2ccc(F)cc2)C(=O)OC[C@H]2CCCN2C1=O)N[C@H](CO)Cc1ccccc1	–	–	–	–	–	·	·
O=C(OCc1ccc(Br)cc1)c1ccncc1	–	–	–	–	–	–	·
O=C(/C=C/c1c(F)cccc1Cl)N1CCc2ccccc2C1	–	–	–	58.7	–	–	59.0
